From PubChem
SUMO Mot1 rescue: yeast Mot1-301 growth rescue at high temperature, primary screen, SUMOylation pathway inhibitor project, S. cerevisiae, ATP luminescence, 38.5C; growth rescue, % at 18.8 µM; S. cerevisiae Mot1-301 growth rescue; percent above DMSO median, 100 means doubled; 320,000 tested, 1% active; AID 2716, 2010;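 active = every valid replicate shows activation above 250% relative to neutral control wells; inactive = the rest, any valid replicate at or below 250%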;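 note: OY570 slx delta 5 strain wells were the positive control but not used for scaling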
PHOSPHO1 block: PubChem AID 1565 | 290,000 tested, 1.1% active | Phosphoethanolamine/phosphocholine phosphatase (Homo sapiens), Q8TCT1 | inhibition, % at 13.3 µM | recombinant PHOSPHO1, absorbance phosphatase assay; in the data active = inhibition above about 60%
GASC-1 inh: inhibitors of GASC-1 histone demethylase, primary screen, biochemical, fluorescence, DELFIA europium | AID 2099, 2009 | GST-JMJD2C(1-420) H3K9me3 demethylation | inhibition, % at 2.35 µM | 330,000 tested, 0.069% active | Lysine-specific demethylase 4C (Homo sapiens), Q9H3R0;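 active = more than half of a compound's replicate wells show inhibition beyond 50%, single wells judged on their own value; inconclusive = some, but no more than half, of replicates pass 50% inhibition; inactive = no replicate passes 50% inhibition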;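 note: signal counts dimethyl H3K9 product captured on neutravidin plate; 0% = median of DMSO wells and 100% = 0.3 times that DMSO median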
pCIP destab: p/CIP-EGFP fusion destabilizers, primary screen, fluorescence, F442A cells. Q05BA5. 290,000 tested, 0.01% active. decrease of EGFP signal, % at 10 µM. 16 h. AID 1984, 2009;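 active = EGFP signal decrease of at least 30% at 10 µM or well 3 SD below plate mean, unless failing retest; inactive = the rest, including hits failing retest or dose response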
HDAC3 inh: HDAC3 deacetylase inhibitors, primary screen, biochemical, fluorescence, cell-free homogeneous; Histone deacetylase 3 (Homo sapiens), O15379; recombinant HDAC3, fluorogenic peptide/trypsin coupled; inhibition, % at 8.3 µM; 320,000 tested, 0.15% active; in the data active = inhibition above about 26%, passing the limit was not always enough; inconclusive = no clear call, values can overlap the other calls
Target sequence (O15379 whole entry, looked up): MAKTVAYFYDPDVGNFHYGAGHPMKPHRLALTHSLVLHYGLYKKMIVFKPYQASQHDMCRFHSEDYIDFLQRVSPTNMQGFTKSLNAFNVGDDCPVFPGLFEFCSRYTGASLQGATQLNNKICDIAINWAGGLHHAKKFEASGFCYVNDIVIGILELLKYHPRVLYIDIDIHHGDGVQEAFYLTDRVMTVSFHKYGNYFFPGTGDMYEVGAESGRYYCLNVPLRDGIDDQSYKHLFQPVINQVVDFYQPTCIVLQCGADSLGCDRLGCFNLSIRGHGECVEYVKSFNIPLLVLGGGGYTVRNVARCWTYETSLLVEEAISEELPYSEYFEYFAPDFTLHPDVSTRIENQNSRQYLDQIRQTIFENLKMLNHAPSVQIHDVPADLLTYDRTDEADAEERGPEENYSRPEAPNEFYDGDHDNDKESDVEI
PvdQ inh: P. aeruginosa PvdQ acylase inhibitors, primary screen, biochemical, fluorescence, plate reader and imaging, single point. 340,000 tested, 0.063% active. inhibition, % at 10 µM. purified PvdQ acylase. PvdQ acylase [Pseudomonas aeruginosa LESB58]; in the data active = inhibition above about 30%, passing the limit was not always enough; inconclusive = no clear call, values can overlap the other calls;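 note: 0% = vehicle neutral wells and 100% = reference inhibitor wells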
* marks the source's active call; other numbers are inactive results; i = inactive; ? = inconclusive; / = no result given; + = active, no number. Most compounds without a hit are left out; they make up all but 2.2% or so of the library.

SMILES	SUMO Mot1 rescue	PHOSPHO1 block	GASC-1 inh	pCIP destab	HDAC3 inh	PvdQ inh
CCN1CCc2c(OCC(=O)Nc3ccccc3)cccc2C1=O	-4	-58	0	-8	-5	-14
CCN1CCCC1CNS(=O)(=O)c1ccc(Cl)c(C(F)(F)F)c1 (centres undefined)	15	28	-3	-12	-4	-4
CCC(=O)c1ccc(OC(=O)c2cccs2)cc1	102	/	-13	/	62*	41*
COc1cc(OC)cc(N2C(=O)CC(N3CCC(C(=O)N4CCCCC4)CC3)C2=O)c1 (centres undefined)	298*	3	-3	1	-4	-5
Cc1nc(NC(=O)c2c(-c3ccccc3)noc2C)sc1C(=O)N(C)C	5	12	5	-5	1	-8
O=c1c2c([N+](=O)[O-])cc([N+](=O)[O-])cc2sn1-c1ccc(Br)cc1	-12	89*	0	-8	?	-5
Cc1cc(C(=O)CSc2nc3ccc(Cl)cc3[nH]2)c(C)n1C	-22	86*	27	-11	-5	-14
COc1cccc(N2CCN(CC(=O)N3CCN(S(=O)(=O)c4ccc(Cl)cc4)CC3)CC2)c1	/	/	/	/	/	-8
Cc1oc(-c2ccccc2Cl)nc1CN1CCCCC1c1cccnc1 (centres undefined)	130	13	0	-6	6	-8
Cc1ccc2nc(COC(=O)c3ccc(Cl)nc3)cc(=O)n2c1	11	/	-11	/	-7	-13
Clc1ccccc1-c1nn2c(Cn3cnc4ccccc43)nnc2s1	4	84*	21	-1	-1	-11
CCOc1ccc(N2C(=O)CC(Sc3nc4ccc(OCC)cc4s3)C2=O)cc1 (centres undefined)	41	/	-3	/	-5	-8
CC(CCC(C)C(C)(C)C)[C@@H]1CC[C@H]2C3C[C@H](OS(O)(=S)=S)[C@H]4C[C@H](OS(O)(=S)=S)[C@@H](OS(O)(=S)=S)C[C@]4(C)[C@H]3CC[C@]12C (stereo partly drawn) (tested in a mixture with another compound)	+	/	12	/	5	-1
Cc1cc(C)nc(NC(=O)CSc2nc3ccccc3o2)n1	4	69*	-5	-7	4	-12
COC(=O)c1sc(NC(=O)c2c(-c3ccccc3)noc2C)nc1C	-1	66*	1	5	-6	5
CCOC(=O)c1[nH]c2cc(OC)c(OC)cc2c1NC(=O)c1ccc2c(c1)OCO2	-17	68*	3	-1	-1	5
Cc1nnc(SCC(=O)NC(=O)NCc2ccco2)s1	209	24	3	-8	5	-11
COc1ccc(Cl)cc1NC(=O)NN1CCN(C)CC1	492	10	2	-10	4	-12
S=c1[nH]ncc2ccccc12	-8	67*	-3	10	3	-3
Cc1ccc(N(C(C)C(=O)Nc2ccc(S(=O)(=O)N3CCOCC3)cc2)S(C)(=O)=O)cc1C (centres undefined)	286*	-56	30	-2	-3	1
O=C(Cc1ccc(S(=O)(=O)N2CCOCC2)s1)Nc1nc2c(s1)CCCC2	i	94*	-1	-8	4	-3
COc1ccccc1NC(=S)NNC(=O)c1cc(C)n(C)n1	-9	70*	24	-3	9	-9
CN(CC(=O)NCc1ccncc1)S(=O)(=O)c1ccc(Cl)cc1	-2	-16	-11	3	-4	-19
Cc1ccc(-c2nnn(CC(=O)N(CC(=O)NC(C)C)c3cnc4ccccc4c3)n2)o1	-15	-34	-4	-9	-3	10
O=C(O)c1ccccc1C(=O)NCc1c(Cl)cccc1Sc1ccc(Cl)cc1	-10	38	1	-2	-6	27
CN(Cc1ccccc1C#N)S(=O)(=O)c1cccs1	-11	27	24	-10	-3	-6
